High-throughput results: PubChem BioAssay, National Center for Advancing Translational Sciences (NCATS)
An excerpt weighted towards active compounds, which were near 0.71% of everything screened.
RECQ1 inh = inhibitors of human RECQ1 DNA helicase; P46063; RECQ1 DNA unwinding, red fluorescence kinetic read; Potency, µM (doses to about 57.3 µM), for inactives: top-dose activity, negative = inhibition, hits mostly inhibitors; 0.54% of 240,000 active; AID 2549;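 also: plate controls were vehicle for no effect and no enzyme for full effect; nearly all actives have a fitted effect of over 30% in size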
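RECQ1T1 50 nM; forked duplex (20 bp + 30-nt ss tails) 200 nM, ATP 2 mM final; pH 8.0, 2 mM MgCl2, 2.5 ug/ml poly(dI-dC); 15 min compound preincubation; discontinuous kinetic read over 2 h at RT.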
GoLoco inh red = RGS12 GoLoco-Gai1 interaction inhibition | AID 880 | 0.44% of 230,000 active | Potency, µM (titrated, usually from 61.6 µM), for inactives: at the top dose activity, negative = inhibition, hits mostly inhibitors | Gai1:RGS12 GoLoco peptide FP, rhodamine, 10 min; active = well fitted inhibition curve with a large enough effect, not every such curve was filed as active; inactive = no such curve, though single readings can be large or run the other way; also: % is scaled to controls: 0 for no effect and ±100 for the full control effect; nearly all actives have a fitted effect of over 30% in size
TR SRC2 fluor cs = counter-screen for TRb-SRC2 inhibitors: fluorescence interference; TRb/SRC2 Texas Red total fluorescence interference; Potency, µM (top dose mostly 106 µM), for inactives: at the top dose fluorescence change, negative = quenching; 0.29% of 280,000 active; active = well fitted curve in either direction with a large enough effect; inconclusive = small, poorly fitted or top-dose-only effect; also: % is scaled to controls: 0 for no effect and ±100 for the full control effect
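Flags fluorescent or light-absorbing compounds by total fluorescence, S + 2P, at 555 nm excitation and 632 nm emission. Mixture: 20 nM Texas Red SRC2 peptide, 0.6 uM human TRb LBD, 1 uM T3, 5% DMSO; compound exposure 5 h at ambient temperature.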
TRb-SRC2 inh = inhibitors of human thyroid hormone receptor beta-SRC2 interaction. P10828. TRbeta-SRC2 peptide binding, fluorescence polarization; receptor liganded with 1 µM T3. Potency, µM (top dose mostly 106 µM), for the others: at the highest dose activity change, negative = inhibition, most hits filed as inhibitors. 0.065% of 280,000 active;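 also: plate controls were bound peptide for no effect and peptide without receptor for full effect; nearly all actives have a fitted effect of over 50% in size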
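Each compound concentration gave % activity, normalized to unbound and bound Texas Red SRC2 controls, from polarization read after 5 hr ambient incubation with T3-loaded human TRb LBD.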
ERG Ets-DNA blk = inhibitors of human ERG Ets domain-DNA interaction; fluorescence polarization, His-ERG Ets domain / labelled DNA; Potency, µM (highest dose often 76.9 µM), inactives show at the top dose FP activity, negative = inhibition, most hits filed as inhibitors; 0.028% of 370,000 active; AID 624246; active = well fitted inhibition curve with a large enough effect in the polarisation, with a control signal flat; inconclusive = small, poorly fitted or top-dose-only effect, or effect the other way, or a change in a side signal; inactive = no such curve, though single readings can be large or run the other way; the % refers to the polarisation;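 also: polarization taken with two DNA probes labelled with fluorescein and Texas red; % of control where 0% means no effect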
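His-tagged ERG Ets domain (1 uM in the protein solution; 300mM KCl, 50mM Tris-HCl, 1mM EDTA, 1mM DTT, pH 7.5) received compound, then a probe mix of 5 nM fluorescein-DNA and 100nM Texas-615-DNA. Fluorescence polarization was read for both dyes.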
BLM helicase inh = blocks DNA unwinding by human BLM helicase; P54132; recombinant BLM DNA unwinding, fluorescence dequenching; Potency, µM (titrated, usually from 56.1 µM), for inactives: top-dose activity change, negative = inhibition, most hits filed as inhibitors; 0.2% of 350,000 active;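 also: plate controls were vehicle for no effect and no enzyme for full effect; nearly all actives have a fitted effect of over 35% in size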
Target sequence (P54132 whole entry, looked up): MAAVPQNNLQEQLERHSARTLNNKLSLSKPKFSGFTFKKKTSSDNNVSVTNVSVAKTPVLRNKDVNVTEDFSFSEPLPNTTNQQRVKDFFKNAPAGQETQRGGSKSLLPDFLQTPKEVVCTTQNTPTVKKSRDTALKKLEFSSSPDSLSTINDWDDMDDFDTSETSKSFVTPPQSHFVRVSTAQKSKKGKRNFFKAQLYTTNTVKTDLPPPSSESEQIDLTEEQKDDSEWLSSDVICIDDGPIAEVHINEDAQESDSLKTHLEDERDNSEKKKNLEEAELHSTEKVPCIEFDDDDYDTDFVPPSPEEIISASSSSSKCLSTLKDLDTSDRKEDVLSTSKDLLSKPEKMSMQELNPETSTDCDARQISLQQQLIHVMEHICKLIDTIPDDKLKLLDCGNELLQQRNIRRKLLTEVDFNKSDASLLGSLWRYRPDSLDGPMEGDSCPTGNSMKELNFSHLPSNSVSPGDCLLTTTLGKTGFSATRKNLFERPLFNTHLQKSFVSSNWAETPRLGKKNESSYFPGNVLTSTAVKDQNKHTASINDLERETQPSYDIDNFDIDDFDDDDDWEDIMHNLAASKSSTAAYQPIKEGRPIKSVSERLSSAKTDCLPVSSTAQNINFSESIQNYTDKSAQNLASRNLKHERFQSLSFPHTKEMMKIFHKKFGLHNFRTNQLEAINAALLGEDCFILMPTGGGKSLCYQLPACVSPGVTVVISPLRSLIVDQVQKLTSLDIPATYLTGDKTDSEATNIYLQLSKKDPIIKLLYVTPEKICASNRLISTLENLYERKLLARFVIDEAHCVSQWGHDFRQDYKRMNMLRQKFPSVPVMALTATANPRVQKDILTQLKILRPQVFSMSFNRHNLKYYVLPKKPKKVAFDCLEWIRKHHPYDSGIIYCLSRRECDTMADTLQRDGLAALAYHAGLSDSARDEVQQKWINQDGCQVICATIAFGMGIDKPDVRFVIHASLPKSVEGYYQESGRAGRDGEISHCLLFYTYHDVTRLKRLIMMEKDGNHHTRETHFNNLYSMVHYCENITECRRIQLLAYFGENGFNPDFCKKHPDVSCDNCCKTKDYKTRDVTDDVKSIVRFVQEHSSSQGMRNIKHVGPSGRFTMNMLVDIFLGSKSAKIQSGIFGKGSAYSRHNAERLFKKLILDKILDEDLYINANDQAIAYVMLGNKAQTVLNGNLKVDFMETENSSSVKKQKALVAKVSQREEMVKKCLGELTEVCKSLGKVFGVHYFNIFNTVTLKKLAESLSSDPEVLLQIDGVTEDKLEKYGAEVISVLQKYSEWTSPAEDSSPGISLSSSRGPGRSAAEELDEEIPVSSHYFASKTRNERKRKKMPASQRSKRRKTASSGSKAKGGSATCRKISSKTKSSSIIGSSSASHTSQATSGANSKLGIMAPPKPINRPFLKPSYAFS
* marks the source's active call; other numbers are inactive results; i = inactive; ? = inconclusive; · = no result shown; ! = a repeat was not active; [ ] = remark or other dose. Unless noted, calls follow the shape of the dose curve; as a rule, active = well fitted curve in the direction sought with a large enough effect; inconclusive = small, poorly fitted or top-dose-only effect, or another doubt; inactive = no such curve, though single readings can be large; an effect the other way counts as inactive or inconclusive. Potency is read from the fitted curve at half-maximal effect.

SMILES	RECQ1 inh	GoLoco inh red	TR SRC2 fluor cs	TRb-SRC2 inh	ERG Ets-DNA blk	BLM helicase inh
O=C(COc1cccc(C(F)(F)F)c1)N1CCN(c2ccc(O)cc2)CC1	-5%	-5%	-2%	-2%	18%	-1%
O=C(CCN1CCN(c2ccccc2)CC1)N/N=C/c1ccc(O)c(O)c1O	i	22%	-2%	5%	3%	11µM*
Cc1c(C(=O)N/N=C/c2cccs2)nc2ccccn12	-7%	-3%	178µM*[quencher]	-21%[53 µM]	0%	5%
O=C(NCCc1ccc(Cl)cc1)c1ccc(CSCc2cccc(Cl)c2)o1	·	·	0%	0%	1%	-9%
Cc1ccc(C2=C(Cl)C(=O)C(c3ccc(C)cc3)=C(Cl)C2=O)cc1	·	-8%[14.2 µM]	·	·	·	·
C=C(CC(=O)OC)C[C@]1(CC(=O)OC)CC2(CC=C(C)C)C(=O)C(C(=O)c3ccccc3)=C(OC(=O)c3ccc(Br)cc3)C(CC=C(C)C)(C1)C2=O (some centres not stated)	2%[11.5 µM]	·	-2%[11.2 µM]	7%[11.2 µM]	·	-2%[12.4 µM]
CC1(C)CC(N2CCCC2)=CC(=[N+]2CCCC2)C1	10%	2µM*	-1%	0%	-4%	1%
COc1ccc(N2CCN(CCCNC(=O)Cn3c(-c4cccs4)cc4ccccc43)CC2)cc1	·	·	7%	1%	-1%	-7%
CC(C)(c1cc(Br)c(O)c(Br)c1)c1cc(Br)c(O)c(Br)c1	22µM*!	-35%	0%[201 µM]	0%[201 µM]	-1%	·
CCCCC(=Nc1ccc(N)cc1)C1=C(O)C(C(=O)OC)C(C)(C)CC1=O (configuration not stated)	-21%	25µM*	?	?	?	-11%
Cc1ccc(NS(=O)(=O)c2ccc3c(c2)[C@H]2C=CC[C@H]2[C@@H](c2ccc(F)cc2)N3)cc1C	·	·	0%	10%	9%	-16%
O=c1cc(-c2ccc(F)cc2)nc(SCc2nc(-c3ccccc3Cl)no2)[nH]1	·	·	2%	0%	3%	-14%
O=C(O)c1cccc(Cn2c(Cl)c(/C=N/Nc3ccccc3)sc2=O)c1	32µM*	131%	-4%	7%	61%	?
Cc1ccc(-c2nc3cccnc3s2)cc1NC(=O)Cc1ccccc1	·	·	100µM*[quencher]	-21%	4%	-13%
CCc1cccc(C)c1NC(=O)CN1C(=O)C2(SCC(=O)N2c2cccc(F)c2)c2ccccc21 (configuration not stated)	·	·	20µM*[quencher]	-24%	-1%	-7%
CC1(C)CC(N2CCN(Cc3ccccc3)CC2)=CC(=[N+]2CCCCC2)C1	i	25µM*	-2%	-5%	-5%	1%
O=c1c(O)c(-c2cc(O)c(O)c(O)c2)oc2cc(O)cc(O)c12	0.89µM*	12%	-26%	19%	3%	·
CCCCN(CCCNC(=O)CN1N=C(c2ccc(C)cc2)CCC1=O)c1ccccc1	·	·	-2%	-5%	-6%	-17%
CS(=O)(=O)Nc1ccc(Nc2c3ccccc3nc3ccccc23)cc1	·	2%[14.2 µM]	·	·	·	·
Cc1nn(-c2ccc(S(=O)(=O)O)cc2)c(O)c1N=Nc1ccc(-c2ccc(N=Nc3ccc4c(S(=O)(=O)O)cc(S(=O)(=O)O)c(N)c4c3O)c(O)c2)cc1O.[Cu].[Cu]	·	3.2µM*	·	·	·	·
CCOC(=O)NN1C(=O)c2ccccc2NC1c1ccccc1 (configuration not stated)	-2%	7%	?	6%	-11%	7%
CC1=[N+](C)c2c(ccc3cccnc23)C1(C)C	?	224%	11µM*[fluorescent]	25µM*	125%	36%
COc1ccc(N)c2c1C(=O)c1ccccc1C2=O	-23%	48%	50µM*[fluorescent]	32µM*	?	-25%
COc1ccc(-c2nc3cnc(OC)nc3n(CCc3ccccc3)c2=O)cc1	-7%	-1%	·	·	·	8%
COc1ccc(-c2noc(CCC(=O)Nc3ccccc3Cl)n2)cc1OC	·	·	0.004µM*[quencher]	-28%[53 µM]	7%	-2%
SMILES	RECQ1 inh	GoLoco inh red	TR SRC2 fluor cs	TRb-SRC2 inh	ERG Ets-DNA blk	BLM helicase inh
Cc1cc(O)c(-c2ccnc3cc(-c4ccccc4)nn23)cc1Cl	·	·	11µM*[quencher]	-6%	0%	-9%
Cc1ccc2c(CC(=O)N(Cc3ccc(Cl)cc3)Cc3ccco3)coc2c1	·	·	1.1µM*[quencher]	-17%[53 µM]	4%	-7%
Cc1ccccc1NS(=O)(=O)c1ccc(Br)s1	·	·	112µM*[quencher]	-40%[53 µM]	2%	-4%
Cc1cccc(OCC(=O)NCC2(N3CCN(C)CC3)CCCCC2)c1C	·	·	1259µM*[quencher]	-10%	0%	2%
Nc1ccc(C(=O)OCC(=O)N2CCN(C(=O)c3ccco3)CC2)cc1[N+](=O)[O-]	-7%	-10%	0.16µM*[quencher]	-12%	7%	4%
COc1ccc(OC)c(/C=C(/C#N)c2nc(-c3ccc(-c4ccccc4)cc3)cs2)c1	·	·	4%	5%	-3%	-1%
Cc1c(O)cc2c(c1O)C(=O)CC(c1ccc(O)cc1)O2 (configuration not stated)	25µM*	2%	-2%	4%	0%	-25%
N#C/C(=C\c1ccc(N2CCOCC2)c([N+](=O)[O-])c1)c1nc2ccccc2[nH]1	10%	14%	-5%	-21%	·	-19%
CCOC(=O)c1cnc2c(C)cc(C)cc2c1Nc1ccc(S(=O)(=O)Nc2ncccn2)cc1	0%	-16%	35µM*[quencher]	-13%[53 µM]	-1%	-15%
C/C(=N\NC(=O)c1cc2ccccc2cc1O)c1ccc2c(c1)OCO2	-12%	60%	35µM*[quencher]	23%	8%	-16%
COc1ccc(OC)c(-c2nc3cc4ccccc4cc3nc2-c2ccccc2)c1	3.2µM*	3%	-4%	-1%	-5%	-11%
CCS(=O)(=O)c1ccc(O)c(Nc2cc(C)nc(SC)n2)c1	·	·	0.1µM*[quencher]	-26%	6%	0%
CCCCC[C@H](O)C/C=C1/C(=O)C=C[C@@H]1C/C=C\CCCC(=O)O	-19%	-28%	1%	-7%	·	-16%
Cc1ccccc1C(=O)Nc1ccc2c(C#N)c3nc4ccccc4nc3n2c1	32µM*	65%	?	4%[53 µM]	53%	?
Cc1ccccc1Nc1c(-c2cc(Br)ccc2F)nc2ccccn12	·	·	3.2µM*[quencher]	-4%	5%	-3%
